From PubChem BioAssay AID1906 (The Scripps Research Institute Molecular Screening Center, 2009) come the findings set out here.

Hit rate of the full screen: of about 300,000 compounds, about 1,500 (0.5%) were called active. The sample as a whole holds a higher share of actives than the screen did. Values without a mark were called inactive.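 The calls were made as follows: active = inhibition above the mean of all tested compounds plus 3 SD, set per screening campaign (cut at about 17% in these data); inactive = the rest.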

For this test, the system named is cathepsin L1 (Fasciola hepatica). Kind of test: Fasciola hepatica cathepsin L1 inhibitors, primary screen, counter-screen for PFM18AAP inhibitor project, biochemical, QFRET, fluorogenic peptide substrate (AID 1906).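 Also: 0% = plate median of test compound wells and 100% = 1 µM Z-Phe-Ala-diazomethylketone.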 The settings on record: recombinant F. hepatica cathepsin L1, Z-Leu-Arg-MCA fluorescence; at 5.96 µM; active compounds read high.
In the case of `CC(OC(=O)CNC(=O)c1cccc(F)c1)C(=O)NC1CCCCC1C` (centres undefined), the inhibition was 46.5% (active). Turning to `O=C(NCCC1CCCCN1S(=O)(=O)c1cccs1)C(=O)Nc1ccc(F)cc1F` (centres undefined), the inhibition was 2.68%.

Consider `COc1ccc(COC(=O)NC(C(=O)O)c2ccccc2)cc1` (centres undefined), for which the inhibition was 0.08%. The same measure for `COc1ccc(C(C)NC(=O)C23CC4CC(CC(C4)C2)C3)cc1` (centres undefined): -3.76%; for `COc1ccccc1CCNC(=O)C(=O)NCCC1CCCCN1S(=O)(=O)c1cccs1` (centres undefined): 17.3% (active); for `COc1ccc(/C=N/NC(=O)C(C)N(c2ccc(OC)cc2)S(C)(=O)=O)cc1` (centres undefined): -4.5%. Then `Cc1ccc(C)c(Cn2nnc3c(=O)[nH]c(C(=O)Nc4ccc(F)cc4)nc32)c1`, with 0.39%. The same measure for `COC(=O)c1scc(S(=O)(=O)C(C)(C)C)c1-n1cccc1`: -3.59%. On to `C=CCn1c(=S)[nH]c2scc(-c3ccco3)c2c1=O`, for which the inhibition was -1.34%. Take `CCc1ccccc1NC(=O)CSc1nnc(-c2ccncc2)o1`: the inhibition is -3.59%. On to `CCc1ccccc1NC(=O)CSc1nnc([C@@H](NC(=O)OC(C)(C)C)C(C)C)o1`, for which the inhibition was 25.9% (active).

Consider `COC1=C(N2CCOCC2)C(=O)c2ccccc2C1=O`, for which the inhibition was 21.1% (active). For the compound `Cc1ccc(O/C=C2\OC(=O)c3ccccc32)cc1`, the inhibition is 2.38%. Then `COc1ccc(C(=O)NC(=S)N2CCNC(=O)C2CC(=O)OC(C)C)cc1` (centres undefined), with -3.41%.

Regarding `Cc1ccc(NC(=O)CSc2nnc(COc3ccccc3C)o2)cc1`, the inhibition was 2.58%. Turning to `O=C(NCc1cccc(Cl)c1)C1CCN(c2nnc(N3CCCC3=O)s2)CC1`, the inhibition is -5.47%. `C#CCOCCOCCOCCNc1nc(N2CCN(C(=O)C([C@@H](C)CC)n3cc(C(N)COC(=O)C(F)(F)F)nn3)CC2)nc(N2CCN(C(=O)[C@H](CCCCN)n3cc(C(N)CC(C)C)nn3)CC2)n1` (some centres undefined): the inhibition was 33.1% (active). Regarding `Cn1cc(S(=O)(=O)Nc2ccc(Cl)cc2Cl)c(=O)n(C)c1=O`, the inhibition was -0.98%.

Regarding `CCOc1cc(NC(=O)CCl)c(OCC)cc1NC(C)=O`, the inhibition was 83.7% (active). Turning to `COC(=O)C1=C(NC(=O)C(C)(C)C)CCS1`, the inhibition was -1.55%.

As to `Cc1ccc(-n2c(C)cc(/C=N\NC(=O)CC(=O)NC(C)C)c2C)cc1`, the inhibition is -0.88%. For `CCC(=O)Nc1nc(OC)cc(OC)n1`, the inhibition was 3.53%.

As to `Cc1ccc(NC(=S)Nc2ncccc2C)c(C)c1`, the inhibition is -0.91%. On to `O=c1c([N+](=O)[O-])cccn1Cc1ccc(F)cc1Cl`, for which the inhibition was -4.32%. The same measure for `CC[N+](C)(CC)CCC[n+]1c(-c2ccccc2)c2cc(N)ccc2c2ccc(N)cc21`: 108% (active). Turning to `COCc1cc(C)nc(SCC(=O)Nc2cccc(C)c2)c1C#N`, the inhibition was -0.64%. In the case of `CCc1ccccc1NC(=O)CSc1nnc(CCNC(=O)OC(C)(C)C)o1`, the inhibition was -11.2%.

`CCOC(=O)C1=C(O)/C(=C/c2cc(C)n(-c3ccccc3)c2C)N=C1C`: the inhibition is -0.93%. As for `CC(OC(=O)CCC(=O)c1ccccc1)C(=O)Nc1ccc(F)cc1` (centres undefined), the inhibition is -70.5%. For `Nc1c(Cl)cc(-c2csc(N3CCCC3c3nc4cc(Cl)c(Cl)cc4n3CCOCCO)n2)cc1Cl` (centres undefined), the inhibition was 1.62%. For the compound `O=C1OC(NC(=O)c2ccccc2)C(N2CCOCC2)=C1Cl` (centres undefined), the inhibition is 5.28%. Consider `CC(C)N(C(=O)c1ccc(-c2ccccc2F)cc1)C(C)C`, for which the inhibition is -3.72%. In the case of `Cc1cc(C(=O)OC(C)C(=O)NC2CCCCC2C)c(C)o1` (centres undefined), the inhibition was 1.05%. For `CC(C)Nc1nc(N(c2ccccc2)c2ccccc2)nc(-n2ccnc2)n1`, the inhibition was -0.83%. For the compound `Cc1ccc2oc(=O)c3cnn(CC(=O)N4CCCCCC4)c3c2c1`, the inhibition was -4.76%.

`COc1ccc(C=C(C#N)C#N)c(CSc2ccccn2)c1`: the inhibition was -4.15%. Turning to `CCCCC(O)(CCCC)C(=O)NN(C(=O)CCl)c1ccccc1`, the inhibition was 18.1% (active). For `COCCn1c(N)c(N(Cc2ccccc2)C(=O)C2CCCCC2)c(=O)[nH]c1=O`, the inhibition was 3.45%. Then `CCCCCNC(=O)C1c2ccccc2Oc2ccccc21`, with -9%; and `CCc1noc(C)c1C(=O)NNC(=O)c1ccc(F)cc1`, with 18.8% (active); and `CC(Oc1ccc(F)cc1)C(=O)Nc1ccccc1C(=O)NC1CC1` (centres undefined), with -1.06%.

Turning to `COC(C[C@@H]1O[C@@H]1C(=O)[C@H](C)OCc1ccccc1)OC`, the inhibition is 28.4% (active).

With `Cc1nn(CC(=O)NC2CCCCC2)c(=O)c2cccn12`, the inhibition is -0.36%. For the compound `COC(=O)c1ccc(NC(=O)C23CC4CC(C2)CC(n2cnc(Cl)n2)(C4)C3)cc1`, the inhibition is 0.89%. As to `CCOCCCNc1c(CC)c(C)c(C#N)c2nc3ccccc3n12`, the inhibition is 2.01%.

For `O=C(Nc1cccc2c1CCCC2)c1ccc(F)cc1`, the inhibition is -0.12%. Turning to `Cc1cc(C(F)F)nn1CC(=O)NC1CCCCCC1`, the inhibition was -2.79%. On to `COc1ccc(Cl)cc1C(=O)NCc1cn(C)nc1C`, for which the inhibition is -1.11%. On to `CCOC(=O)C1=C(c2ccc(OC)cc2)C(=O)c2ccccc2C1=O`, for which the inhibition was 28.8% (active). Then `CCOc1ccc(CN2CCN(Cc3ccc(C)o3)CC2CCO)cc1` (centres undefined), with -3.26%; and `Cc1cc(NC(=O)CCC(=O)N(c2cccc(F)c2)C(C(=O)NC2CCCC2)c2ccncc2)no1` (centres undefined), with -0.94%. As for `COc1ccccc1C(=O)NC(CCSC)C(=O)NNC(=O)c1ccccc1C` (centres undefined), the inhibition is 7.41%. Consider `CC1CCC(C(C)C)C(=O)/C1=C\c1ccc(NC(=O)CCC(=O)O)cc1` (centres undefined), for which the inhibition was 2%. As to `COc1cc2ccccc2cc1C(=O)N(CCN(C)C)c1nc2c(F)cccc2s1`, the inhibition was 3.44%. With `O=C(NC(=S)NC1CCS(=O)(=O)C1)c1cccc([N+](=O)[O-])c1` (centres undefined), the inhibition was -1.84%. With `O=C(O)CSCC(=O)Nc1ccc(C(F)(F)F)cc1`, the inhibition is -1.45%. Take `CCOc1ccc2nc(/N=C/c3nc(-c4ccccc4)oc3O)sc2c1`: the inhibition is 5.43%. For the compound `O=C(NCc1ccco1)/C(=C/c1ccco1)NC(=O)c1ccccc1`, the inhibition is 8.99%.

As to `O=C(CN1CCN(S(=O)(=O)c2ccc(F)cc2)CC1)NC1CC1`, the inhibition was 0.44%. In the case of `COc1cc(OC)nc(NC(=O)CCl)n1`, the inhibition is 19.4% (active). For the compound `COc1ccc(OC)c(NC(=O)c2cccc(S(=O)(=O)N3CCN(C(C)=O)CC3)c2)c1`, the inhibition is -1.16%.

Regarding `CCOC(=O)/C(=N\Nc1ccccc1Cl)N(C)C1CCS(=O)(=O)C1` (centres undefined), the inhibition is -2.25%. For the compound `COc1ccc(CNC(=O)CCn2cccc2)cc1`, the inhibition is 17.3% (active).

As to `Cc1ccc2cc(C)c(N3CCC(C)CC3)nc2c1`, the inhibition was -2.83%. Consider `CCOc1cc(N2CCOCC2)c(OCC)cc1NC(=O)COc1cccc2cccnc12`, for which the inhibition was -0.24%. `COc1ccc(/C=C/CN2CCN(Cc3ccc(C)cc3)C(CCO)C2)cc1` (centres undefined): the inhibition was 7.06%.

Regarding `COc1ccc(CNC(=O)C(Cc2ccccc2)n2cccc2)cc1` (centres undefined), the inhibition is 2.08%. With `CC(=O)c1cccc(NC(=S)N2CCN(S(C)(=O)=O)CC2)c1`, the inhibition was -1.96%.

Consider `CN(C)c1nc(NN)nc(Nc2ccc(F)cc2)n1`, for which the inhibition was 11%. In the case of `COc1cccc2sc(N(CCCN(C)C)C(=O)CCS(=O)(=O)c3ccccc3)nc12`, the inhibition was 52.7% (active). In the case of `Cc1ccc(N(NC(=O)C(C)(C)O)C(=O)c2ccccc2)cc1C`, the inhibition was 1.52%.

Consider `Cc1cccc(NC(=O)CCN2CC(C)CC(C)C2)c1` (centres undefined), for which the inhibition is -3.49%. `CC(C)CN(CC(C)C)CC(O)CN(c1ccccc1)S(=O)(=O)c1ccccc1[N+](=O)[O-]` (centres undefined): the inhibition was 4.97%. Turning to `CC(C)(O)C(=O)NN(C(=O)c1ccccc1)c1cccc(Br)c1`, the inhibition is -2.56%.

Regarding `O=C(Cc1ccccc1)n1nc(-c2ccccc2)nc1NCc1ccco1`, the inhibition is 51.2% (active).

As for `COc1ccc(CCNC(=O)C(=O)NCC2CCCN2S(=O)(=O)c2cccs2)cc1OC` (centres undefined), the inhibition was -2.2%. For the compound `O=C(COc1ccccc1)Nc1cc2c3c(c1)CC(=O)N3CCC2`, the inhibition is -2.44%. The same measure for `Cc1cccc(-n2c(C)cc(/C=N/NC(N)=S)c2C)c1`: 35.5% (active). As for `CCOC(=O)NC(=O)CSc1nnc(SCCC(=O)O)s1`, the inhibition was -3.27%. Consider `CCc1noc(C)c1C(=O)N1CCCC(N2CCN(c3ccc(F)cc3)CC2)C1` (centres undefined), for which the inhibition is -0.72%. Then `CCC(NC(=O)c1ccccc1NC(=O)c1ccccc1)C(=O)NNC(=O)CSc1nc2ccccc2o1` (centres undefined), with 31.7% (active); and `CC(N=Cc1nc(-c2ccccc2)oc1O)c1ccccc1` (centres undefined), with 1.73%; and `Cc1cc(C)c(C#N)c(SCc2ccccc2C(=O)O)n1`, with -2.52%. Regarding `CCSc1nsc(NC(=O)Nc2ccccc2OC)n1`, the inhibition was -2.36%. Then `Cc1onc(-c2ccccc2)c1C(=O)NNC(=S)NC(=O)c1ccc(F)cc1`, with 6.16%. Then `COc1ccc(S(=O)(=O)N2CCOC2CNC(=O)C(=O)NCc2ccncc2)cc1C` (centres undefined), with -2.32%. Then `Cc1sc(NC(=S)NC(=O)c2cccs2)nc1-c1ccc(CC(C)C)cc1`, with -0.85%; and `O=c1[nH]c(N2CCOCC2)nc2ccccc12`, with 0.18%; and `Cn1nccc1NC(=O)Nc1ccc(OC(F)(F)F)cc1`, with 19.4% (active).

In the case of `Cc1cc(=O)[nH]c2nnnn12`, the inhibition is 0.51%. Turning to `COC(C(=O)Nc1ccc(S(=O)(=O)Nc2ccc(C)c(C)c2)cc1)c1ccccc1` (centres undefined), the inhibition is 1.68%. For `CCCOC(=O)Cc1c(O)c2ccccc2[nH]c1=O`, the inhibition was 46.3% (active).

Regarding `COc1cccc(-c2cc3nc4c(c(N5CCC6(CC5)OCCO6)n3n2)CCCC4)c1`, the inhibition is 1.28%. Turning to `COc1ccc(CNC(=O)COC(=O)/C=C/c2ccc(S(=O)(=O)N3CCOCC3)cc2)cc1`, the inhibition is 0.44%.
